TMEM16A act: mouse TMEM16A channel activation, primary screen. HEK293 TMEM16A/YFP-H148Q/I152L, iodide quench fluorescence; stronger effect = lower value. actives 0.3% (n = 340,000). AID 623877. B-score at 10 µM;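 active means fluorescence-ratio B-score plate-corrected deviation score at least 3 library SD below zero, with starting fluorescence score within 5 deviations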;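 further: channel opened by trigger with iodide after compound preincubation; score built on the fluorescence ratio of max minus min over baseline; more negative score means more quench and so TMEM16A activation or potentiation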
Target sequence (Q8BHY3 whole entry, looked up): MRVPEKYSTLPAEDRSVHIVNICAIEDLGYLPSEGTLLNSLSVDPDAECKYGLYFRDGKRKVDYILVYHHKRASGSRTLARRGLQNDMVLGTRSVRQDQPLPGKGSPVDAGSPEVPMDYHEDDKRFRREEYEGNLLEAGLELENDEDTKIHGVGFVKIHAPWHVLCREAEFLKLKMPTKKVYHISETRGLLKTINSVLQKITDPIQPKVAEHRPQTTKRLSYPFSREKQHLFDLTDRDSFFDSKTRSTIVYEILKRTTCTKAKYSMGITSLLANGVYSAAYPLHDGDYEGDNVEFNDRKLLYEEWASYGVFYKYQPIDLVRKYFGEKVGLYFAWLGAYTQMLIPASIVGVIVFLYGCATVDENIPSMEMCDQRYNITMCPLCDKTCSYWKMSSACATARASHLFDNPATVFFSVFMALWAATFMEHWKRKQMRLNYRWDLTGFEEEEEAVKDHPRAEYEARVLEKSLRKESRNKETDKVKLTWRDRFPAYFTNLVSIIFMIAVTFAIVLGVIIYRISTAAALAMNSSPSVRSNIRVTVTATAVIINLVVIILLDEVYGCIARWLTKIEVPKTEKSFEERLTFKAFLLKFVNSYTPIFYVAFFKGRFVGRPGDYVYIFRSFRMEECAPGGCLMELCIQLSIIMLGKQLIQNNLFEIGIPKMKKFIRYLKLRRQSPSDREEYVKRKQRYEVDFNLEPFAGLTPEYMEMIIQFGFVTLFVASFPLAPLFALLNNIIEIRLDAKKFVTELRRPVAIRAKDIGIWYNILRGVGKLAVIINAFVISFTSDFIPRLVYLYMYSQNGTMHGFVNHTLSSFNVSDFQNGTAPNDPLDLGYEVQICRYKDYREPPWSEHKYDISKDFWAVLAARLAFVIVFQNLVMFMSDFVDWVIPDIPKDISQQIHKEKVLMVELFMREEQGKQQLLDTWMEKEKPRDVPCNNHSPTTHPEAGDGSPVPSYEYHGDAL
MEKK2 mut-MEK5: signal of MEK5 binding to mutant human MEKK2 PB1 domain; bead flow cytometry, Alexa488-MEK5 binding to MEKK2 mutant; percent response, % at 10 µM; actives 0.35% (n = 290,000); AID 1530; in the data active means percent response above about 24%, passing the limit was not always enough
NTR1 ag: agonists of human neurotensin receptor NTR1. P30989. NTR1-U2OS beta-arrestin-GFP spot imaging, agonist mode. activation, % at 20 µM. actives 0.17% (n = 330,000);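 active means activation at or above 40% of the spot to cytoplasm intensity ratio, with at least 20 cells analyzed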;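 further: 0% = DMSO without peptide and 100% = 100 nM NTR1 peptide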
MEKK2 WT-MEK5: raises or lowers MEK5 binding to wildtype human MEKK2 PB1 domain; bead flow cytometry, Alexa488-MEK5 binding to MEKK2 WT; actives lie on both sides; actives 1.1% (n = 290,000); binding response (% of control), % at 10 µM; Q9Y2U5; in the data active means binding response below about 67% or above about 130%
MEKK3 PB1 HTS: raises or lowers MEK5 binding to the human MEKK3 PB1 domain; bead-based flow cytometry, Alexa488-MEK5 binding to MEKK3; actives lie on both sides; 0 = blocked by unlabeled MEK5, 100 = vehicle; binding response (% of control), % at 10 µM; actives 1.4% (n = 290,000); AID 1529;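 active means binding response more than 3 SD above or below the average of its plate-row segment, actives on both sides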;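 further: Alexa488 bead fluorescence after subtracting the streptavidin-only scavenger bead signal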
ANO1 block: mouse TMEM16A channel inhibition, primary screen. HEK293 TMEM16A/YFP iodide influx fluorescence, ionomycin. normalized B-score (activity score, 25-100; higher = stronger inhibition) at 10 µM. actives 1.2% (n = 310,000);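 active means ratio plate-corrected score three or more library SD toward inhibition, starting fluorescence score within five deviations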;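 further: score derived from kinetic fluorescence span divided by baseline fluorescence per well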
TMEM16A reconf: re-confirmation of mouse TMEM16A chloride channel inhibitors; shares compounds with ANO1 block; HEK293 TMEM16A/YFP-H148Q, iodide quench fluorescence; ionomycin added to raise cell calcium; inhibition, % at 10 µM; actives 39% (n = 2,300); AID 652189;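 active means mean duplicate percent inhibition, scaled so buffer wells are 0 and the reference blocker 100, over three buffer SD above buffer mean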
TMEM16A Ca cntr: counter-screen for TMEM16A inhibitors: effect on calcium mobilization. actives 2% (n = 2,300). shares compounds with ANO1 block. TMEM16A/YFP HEK293, Fluo4 calcium mobilization. calcium response (% of ionomycin), % at 10 µM. AID 652231;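 active means duplicate-averaged calcium signal over 20% of the ionomycin maximum, relative to buffer baseline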;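 further: each well's signal is peak minus trough fluorescence divided by its pre-addition baseline; 0% = buffer wells and 100% = ionomycin wells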
YFP-HEK293 quench: acts in parental YFP-HEK293 cells lacking TMEM16A, counter-screen; shares compounds with ANO1 block; iodide YFP quench, ionomycin; YFP ratio F(max-min)/F0 at 10 µM; 2,300 tested, under 10 active; AID 652233;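 active means yellow fluorescent protein signal ratio exceeding the buffer control mean by over 5 SD of those controls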;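 further: ratio is mean of duplicate wells from kinetic YFP trace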
ClC-1 inh: rat ClC-1 inhibition, TMEM16A specificity screen; shares compounds with ANO1 block; CHO ClC-1-YFP, iodide influx fluorescence quench; iodide control reads 0, buffer control 100; ratio percent, % at 10 µM; 2,300 tested, under 10 active;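 active means duplicate-mean ratio percent above the mean of iodide-only control wells, which defines zero, plus 5 of their SD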;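 further: higher percent means stronger block of ClC-1 iodide influx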
An asterisk follows results filed as active; i = inactive; nt = not tested or not shown. This is a sample that favours compounds with a hit; in the whole collection about 3.4% have one here.

SMILES	TMEM16A act	MEKK2 mut-MEK5	NTR1 ag	MEKK2 WT-MEK5	MEKK3 PB1 HTS	ANO1 block	TMEM16A reconf	TMEM16A Ca cntr	YFP-HEK293 quench	ClC-1 inh
Cc1cc(C)n(C(=O)CCCCCCCCC(=O)n2nc(C)cc2C)n1	i	-6	-2	97	95	i	nt	nt	nt	nt
C=CCn1c(SCC(=O)Nc2ncc(Cc3cc(Cl)ccc3Cl)s2)nnc1-c1ccncc1	i	6	1	102	104	i	nt	nt	nt	nt
O=C(NCC(O)c1ccccc1)c1ccc(Cl)c(S(=O)(=O)N2CCCCC2)c1 (stereo unspecified)	i	3	1	105	100	25*	i	i	-0.88	-12
CCc1nnc(NC(=O)CN2C(=O)NC3(CC(C)CC(C)(C)C3)C2=O)s1 (stereo unspecified)	i	3	3	100	98	i	nt	nt	nt	nt
COCC1CCN(C(=O)C2CCC(=O)N(Cc3cccc(F)c3)C2)CC1 (stereo unspecified)	i	3	0	102	100	i	nt	nt	nt	nt
CCOC(=O)C(C)Sc1nc2c(c(-c3cccs3)c1C#N)CCC2 (stereo unspecified)	i	-2	4	93	98	i	i	i	-1.3	-7
Clc1ccc(NC2=NCCC2)cc1Cl	i	-4	1	97	97	i	i	i	-1.2	-8
Fc1ccccc1N1CCN(c2nc3ccccc3n3nnnc23)CC1	i	8	8	99	106	i	i	i	-0.89	-6
CCCCCOC(=O)CSc1nnc(-c2cc(OC)c(OC)c(OC)c2)o1	i	-12	3	84	77	25*	i	i	-1.1	-9
O=C(Nc1nnc(C2CC2)s1)c1ccc(Cl)c(S(=O)(=O)N2CCc3ccccc3C2)c1	i	4	9	101	102	100*	26%*	i	-1.1	-3
CCOC(=O)c1ccc2c(c1)N(CC(=O)N1CCCCC1)C(=O)C(C)(C)O2	i	5	0	112	111	100*	i	i	-1.2	-4
Cc1ccc(NC(=O)CC2=NC(=O)C(CC(=O)Nc3ccccc3F)S2)cc1 (stereo unspecified)	i	9	0	101	102	i	i	i	-1	1
Cc1noc(C)c1NC(=O)N(C)C[C@H]1Oc2ccc(NC(=O)c3ccncc3)cc2C(=O)N([C@H](C)CO)C[C@@H]1C	nt	nt	2	nt	nt	nt	nt	nt	nt	nt
CN1CC=C2C(C#N)=C(N)C(C#N)(C#N)C(Cc3ccccc3)C2C1 (stereo unspecified)	i	1	nt	101	102	i	i	i	-0.79	-15
C/C(=C\c1ccc2c(c1)OCO2)C(=O)c1c(C)cc(C)[nH]c1=O	i	-9	-1	93	102	i	nt	nt	nt	nt
O=C1CC(N2CCN(c3nc4ccccc4s3)CC2)C(=O)N1Cc1cccs1 (stereo unspecified)	i	10	0	111	109	100*	30%*	i	-0.81	-4
COc1ccc(C(C)=O)cc1CSc1nnnn1-c1ccc(O)cc1	i	20	2	102	108	i	nt	nt	nt	nt
CC1(C)NC(=O)N(CN2C(=O)NC(C)(C)C2=O)C1=O	i	-10	0	75	79	i	i	i	-1.1	2
CC(c1ccccc1)N1C(=O)c2ccc(C(=O)Nc3ccccc3C(=O)O)cc2C1=O (stereo unspecified)	i	-4	0	99	104	i	nt	nt	nt	nt
CCOC(=O)c1c(NC(=O)c2cc(CC(C)C)on2)sc(C(C)=O)c1C	i	-5	2	91	95	i	nt	nt	nt	nt
C=CCNC(=O)c1onc(CSc2ccc(C(C)C)cc2)c1C(=O)O	i	7	-2	108	104	25*	i	i	-1	-16
S=c1[nH]c2cc(-c3ccccc3)ccc2o1	i	1	1	106	113	25*	i	i	-1	-10
Cc1cc(/C=N/n2cnnc2)c(C)n1-c1ccc(OCc2ccc(Cl)cc2)cc1	i	3	12	109	117	100*	24%*	i	-1.1	-19
COc1ccc(NS(=O)(=O)c2ccc3c(c2)Cc2ccccc2-3)cn1	i	-2	0	100	98	25*	i	i	-1.5	-3
CCOC(=O)c1cc2cc(F)ccc2nc1C	i	-5	0	92	88	i	nt	nt	nt	nt
SMILES	TMEM16A act	MEKK2 mut-MEK5	NTR1 ag	MEKK2 WT-MEK5	MEKK3 PB1 HTS	ANO1 block	TMEM16A reconf	TMEM16A Ca cntr	YFP-HEK293 quench	ClC-1 inh
CC(C)(C)OC(=O)N1CCC(c2c(C(=O)N3CCN(C(=O)c4ccco4)CC3)cnn2-c2ccc(F)cc2F)CC1	i	0	0	99	101	i	nt	nt	nt	nt
COc1ccccc1-c1c(C)nn2c(N3CCCCCC3)cc(C)nc12	i	-5	7	98	101	100*	34%*	i	-0.82	-19
O=C(Nc1ccn(-c2ccccc2)n1)c1ccc(S(=O)(=O)N2CCCCCC2)cc1	i	-10	2	93	89	25*	i	i	-1.2	-7
c1ccc(-c2nc(-n3nc4ccccc4n3)nc3ccccc23)cc1	i	5	15	101	102	100*	i	i	-1	-6
O=[N+]([O-])c1ccc(SCc2c(F)cccc2Cl)nc1	i	-19	1	95	88	25*	16%*	i	-1	-7
CC(=O)Nc1ccc(S(=O)(=O)N2CCN(C(=O)c3ncoc3-c3cccc(F)c3)CC2)cc1	i	-8	1	93	95	100*	i	i	-1	-7
Cc1ccc(SCC(=O)N(Cc2nc(-c3ccccc3)no2)C(C)C)cc1	i	13	7	100	97	100*	i	i	-1.2	-5
COC(/C(=N/O)c1ccc(Cl)cc1)c1ccccc1 (stereo unspecified)	i	-2	7	92	94	100*	26%*	i	-1.3	-26
CC(=O)NC(CC(=O)NCc1ccncc1)c1ccccc1 (stereo unspecified)	i	12	0	106	105	i	nt	nt	nt	nt
Cc1ccc(SCCNS(=O)(=O)c2ccc3c(c2)OCCO3)cc1	i	3	-2	101	101	25*	i	i	-1.1	-9

Source: PubChem (several laboratories)
